Measured values: PubChem BioAssay (NCATS)
Results filed as inconclusive are left out. A call without a number means that no potency is given here. The source made the active and inactive calls. Calls follow the shape of the dose curve; as a rule, active = well fitted curve in the direction sought with a large enough effect; inconclusive = small, poorly fitted or top-dose-only effect, or another doubt; inactive = no such curve, though single readings can be large; an effect the other way counts as inactive or inconclusive.
Potency is read from the fitted curve at half-maximal effect.

Assay: qHTS of pediatric cancer cell lines to identify multiple opportunities for drug repurposing: Primary screen for DAOY cells (AID 1347090); also: nearly all actives have a fitted effect of over 55% in size
Settings: DAOY medulloblastoma viability, CellTiter-Glo luminescence, 48 h; series mostly up to 46 µM
Outline: (§1)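 Viability measured as metabolically active cells via CellTiter-Glo luminescence following 48 hours of compound exposure, 11-point dilutions in confirmatory testing. 500-1,000 cells/well plated 5 hours before dosing; controls were DMSO and 2.3 µM bortezomib.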
With Cc1onc(-c2c(Cl)cccc2Cl)c1C(=O)Cl the Potency was “inactive”. In the case of CCOC(=O)Oc1ccc(CCNC(=O)[C@H](CCSC)NC(C)=O)cc1OC(=O)OCC, the Potency is reported as “inactive”. In the case of O=[N+]([O-])c1nccn1CO[C@@H](CO)[C@H](O)CO, the Potency is reported as “inactive”. For NS(=O)(=O)c1ccc(N2CCCCS2(=O)=O)cc1, the Potency was “inactive”. For O=C(O)CCC(=O)OC[C@@H](NC(=O)C(Cl)Cl)[C@H](O)c1ccc([N+](=O)[O-])cc1, the Potency was “inactive”. With CC(=O)c1ccc(O)c(C(N)=O)c1 the Potency was “inactive”. For O=C1c2ccccc2CCc2ccccc21, the Potency was “inactive”. In the case of CCOC(=O)c1ccc(NC(=O)CN2CCCCC2)cc1, the Potency is reported as “inactive”. For Cc1c(F)cc2c(=O)c(C(=O)O)cn3c2c1CCC3C (stereo not drawn), the Potency was “inactive”. With CC(C)(C)NCC(O)COc1ccccc1OCC1CCCO1 (stereo not drawn) the Potency was “inactive”. In the case of Cc1ccc(O)cc1, the Potency is reported as “inactive”. With CCCCC(CC)CNC(=O)CC(C)OC(=O)CCC(=O)O (stereo not drawn) the Potency was “inactive”. For CCN(CC)CC(=O)OCC(=O)[C@@]1(O)CC[C@H]2[C@@H]3CCC4=CC(=O)CC[C@]4(C)[C@H]3[C@@H](O)C[C@@]21C, the Potency was “inactive”. With OCCCc1ccccc1 the Potency was “inactive”. In the case of O=C(CCCCC(=O)Nc1c(I)cc(I)c(C(=O)O)c1I)Nc1c(I)cc(I)c(C(=O)O)c1I, the Potency is reported as “inactive”. In the case of Cc1cccc(OCC(O)CNC(C)(C)C)c1C (stereo not drawn), the Potency is reported as “inactive”. With Cc1ccc(C(=O)C(=O)O)cc1C the Potency was “inactive”. For CC(=O)Nc1c(I)c(NC(C)=O)c(I)c(C(=O)O)c1I, the Potency was “inactive”. In the case of CC(C)(Oc1ccc(Cl)cc1)C(=O)OCCCOC(=O)C(C)(C)Oc1ccc(Cl)cc1, the Potency is reported as “inactive”. With O=C(CO)[C@@H](O)[C@H](O)[C@@H](O)CO the Potency was “inactive”. With CCOC(=O)O[C@]1(C(=O)OCCl)CC[C@H]2[C@@H]3CCC4=CC(=O)C=C[C@]4(C)[C@H]3[C@@H](O)C[C@@]21C the Potency was “inactive”. With C[C@H]1C[C@H](O)c2ccsc2S1(=O)=O the Potency was “inactive”. With CCN(CC)CC(=O)Oc1ccc(NC(C)=O)cc1 the Potency was “inactive”. With COC(=O)c1cc(Cl)c(NC(C)=O)cc1OC the Potency was “inactive”. For C[N+]1(C)CCC(OC(=O)C(O)(c2ccccc2)C2CCCC2)C1 (stereo not drawn), the Potency was “inactive”. With CCOC(=O)C(O)c1ccccc1 (stereo not drawn) the Potency was “inactive”. With CCN1CCCC1CN (stereo not drawn) the Potency was “inactive”. For Cc1cc2nc3ccc(=[N+](C)C)cc-3sc2cc1N, the Potency was 13.3 µM (active). In the case of CCOC(=O)OCC/C(SC(=O)OCC)=C(\C)N(C=O)Cc1cnc(C)nc1N, the Potency is reported as “inactive”. With CCN(CC)CCN the Potency was “inactive”. For CC(C)(C)c1nnc(NS(=O)(=O)c2ccccc2)s1, the Potency was “inactive”. In the case of CC(C)C(=O)Nc1cccc(C(F)(F)F)c1, the Potency is reported as “inactive”. For CC(C)NCCCC1(C(N)=O)c2ccccc2-c2ccccc21, the Potency was “inactive”. For Oc1ccccc1-c1nnco1, the Potency was “inactive”. In the case of CN=C(N)NC(=O)Nc1c(C)cccc1C, the Potency is reported as “inactive”. In the case of Cc1cc(=O)oc2cc(O[C@@H]3SC[C@@H](O)[C@H](O)[C@H]3O)ccc12, the Potency is reported as “inactive”. In the case of CN1C(=O)c2ccccc2C1=O, the Potency is reported as “inactive”. With CCN1CCN(C(=O)N[C@@H](C(=O)N[C@@H]2C(=O)N3[C@@H]2SC(C)(C)[C@H]3C(=O)O)c2ccccc2)C(=O)C1=O the Potency was “inactive”. For O=C(C1CCCCC1)N1CC(=O)N2CCCc3ccccc3C2C1 (stereo not drawn), the Potency was “inactive”.

Assay: qHTS of pediatric cancer cell lines to identify multiple opportunities for drug repurposing: Primary screen for SJ-GBM2 cells (AID 1347091)
Settings: SJ-GBM2 viability, CellTiter-Glo luminescence, 48 h; series mostly up to 46 µM
Outline: as §1
With Cc1onc(-c2c(Cl)cccc2Cl)c1C(=O)Cl the Potency was “inactive”. With CCOC(=O)Oc1ccc(CCNC(=O)[C@H](CCSC)NC(C)=O)cc1OC(=O)OCC the Potency was “inactive”. For O=[N+]([O-])c1nccn1CO[C@@H](CO)[C@H](O)CO, the Potency was “inactive”. In the case of NS(=O)(=O)c1ccc(N2CCCCS2(=O)=O)cc1, the Potency is reported as “inactive”. With O=C(O)CCC(=O)OC[C@@H](NC(=O)C(Cl)Cl)[C@H](O)c1ccc([N+](=O)[O-])cc1 the Potency was “inactive”. For CC(=O)c1ccc(O)c(C(N)=O)c1, the Potency was “inactive”. In the case of O=C1c2ccccc2CCc2ccccc21, the Potency is reported as “inactive”. With CCOC(=O)c1ccc(NC(=O)CN2CCCCC2)cc1 the Potency was “inactive”. For Cc1c(F)cc2c(=O)c(C(=O)O)cn3c2c1CCC3C (stereo not drawn), the Potency was “inactive”. For CC(C)(C)NCC(O)COc1ccccc1OCC1CCCO1 (stereo not drawn), the Potency was “inactive”. For Cc1ccc(O)cc1, the Potency was “inactive”. With CCCCC(CC)CNC(=O)CC(C)OC(=O)CCC(=O)O (stereo not drawn) the Potency was “inactive”. In the case of CCN(CC)CC(=O)OCC(=O)[C@@]1(O)CC[C@H]2[C@@H]3CCC4=CC(=O)CC[C@]4(C)[C@H]3[C@@H](O)C[C@@]21C, the Potency is reported as “inactive”. For OCCCc1ccccc1, the Potency was “inactive”. With O=C(CCCCC(=O)Nc1c(I)cc(I)c(C(=O)O)c1I)Nc1c(I)cc(I)c(C(=O)O)c1I the Potency was “inactive”. For Cc1cccc(OCC(O)CNC(C)(C)C)c1C (stereo not drawn), the Potency was “inactive”. With Cc1ccc(C(=O)C(=O)O)cc1C the Potency was “inactive”. With CC(=O)Nc1c(I)c(NC(C)=O)c(I)c(C(=O)O)c1I the Potency was “inactive”. With CC(C)(Oc1ccc(Cl)cc1)C(=O)OCCCOC(=O)C(C)(C)Oc1ccc(Cl)cc1 the Potency was “inactive”. In the case of O=C(CO)[C@@H](O)[C@H](O)[C@@H](O)CO, the Potency is reported as “inactive”. For CCOC(=O)O[C@]1(C(=O)OCCl)CC[C@H]2[C@@H]3CCC4=CC(=O)C=C[C@]4(C)[C@H]3[C@@H](O)C[C@@]21C, the Potency was “inactive”. With C[C@H]1C[C@H](O)c2ccsc2S1(=O)=O the Potency was “inactive”. In the case of CCN(CC)CC(=O)Oc1ccc(NC(C)=O)cc1, the Potency is reported as “inactive”. With COC(=O)c1cc(Cl)c(NC(C)=O)cc1OC the Potency was “inactive”. With C[N+]1(C)CCC(OC(=O)C(O)(c2ccccc2)C2CCCC2)C1 (stereo not drawn) the Potency was “inactive”. For CCOC(=O)C(O)c1ccccc1 (stereo not drawn), the Potency was “inactive”. In the case of CCN1CCCC1CN (stereo not drawn), the Potency is reported as “inactive”. With Cc1cc2nc3ccc(=[N+](C)C)cc-3sc2cc1N the Potency was 21.1 µM (active). In the case of CCOC(=O)OCC/C(SC(=O)OCC)=C(\C)N(C=O)Cc1cnc(C)nc1N, the Potency is reported as “inactive”. For CCN(CC)CCN, the Potency was “inactive”. For CC(C)(C)c1nnc(NS(=O)(=O)c2ccccc2)s1, the Potency was “inactive”. With CC(C)C(=O)Nc1cccc(C(F)(F)F)c1 the Potency was “inactive”. For CC(C)NCCCC1(C(N)=O)c2ccccc2-c2ccccc21, the Potency was “inactive”. In the case of Oc1ccccc1-c1nnco1, the Potency is reported as “inactive”. With CN=C(N)NC(=O)Nc1c(C)cccc1C the Potency was “inactive”. For Cc1cc(=O)oc2cc(O[C@@H]3SC[C@@H](O)[C@H](O)[C@H]3O)ccc12, the Potency was “inactive”. For CN1C(=O)c2ccccc2C1=O, the Potency was “inactive”. With CCN1CCN(C(=O)N[C@@H](C(=O)N[C@@H]2C(=O)N3[C@@H]2SC(C)(C)[C@H]3C(=O)O)c2ccccc2)C(=O)C1=O the Potency was “inactive”. For O=C(C1CCCCC1)N1CC(=O)N2CCCc3ccccc3C2C1 (stereo not drawn), the Potency was “inactive”.
